Test results reported in PubChem BioAssay.

test: inhibition of PAO1 biofilm formation – strain PAO1, LB-PBS medium, absorbance 600 nm, primary screen (AID 1176); settings: P. aeruginosa PAO1 growth/biofilm, A600, 12 h; higher = more signal
Note: test concentration not given here.

z-score, inactive:
CC1(C)[C@@H]2CC(C(O)C3C=CC4C(=O)N(c5ccccc5)C(=O)C4N3Nc3ccccc3F)=C[C@@H]1C2 (stereo partly drawn) 0.16
COc1ccc(C#Cc2ccc3c(c2)[C@]2(C(=O)N3)[C@H](C(N)=O)[C@H]3C(=O)O[C@H](c4ccccc4)[C@H](c4ccccc4)N3[C@@H]2c2ccc(O)cc2)cc1 1.41
COc1ccc([Si](C)(C)[C@@H]2[C@@H](CCO)O[C@]3(C(=O)N(Cc4ccc(N5C(=O)c6ccccc6Oc6ccccc65)cc4)c4ccccc43)[C@H]2C)cc1 2.88
NC(=O)NCC#Cc1ccc2c(c1)[C@]1(C(=O)N2)[C@H](c2ccc(O)cc2)N2[C@H](c3ccccc3)[C@H](c3ccccc3)OC(=O)[C@H]2[C@@H]1C(=O)NC[C@H](O)c1ccccc1 -0.136
CO[C@H]1O[C@H](CO)[C@@H](OC(=O)c2ccc(Br)cc2)[C@@H]2OC(=O)[C@H](Cc3cccc(Br)c3)C/C=C/C[C@@H](Cc3cccc(Br)c3)C(=O)O[C@@H]12 0.566
CO[C@H]1O[C@H](CO)[C@@H](OC(=O)Nc2cccc(F)c2)[C@H](OC(=O)Nc2ccc3c(c2)OCO3)[C@H]1OC(=O)Nc1ccc2c(c1)OCO2 1.38
CC(C)C[C@H]1NC(=O)[C@H](C)NC(=O)[C@@]23C(=O)N[C@@H](Cc4ccccc4)C2[C@H](C)[C@@]2(C)O[C@H]2C3/C=C/C/C=C\CNC1=O (stereo partly drawn) 0.413
Cc1ccc(C(C)CC(O)C2C=CC3C(=O)N(Cc4ccccc4)C(=O)C3N2n2cnnc2)o1 (stereo not drawn) 0.368
COCCCNC(=O)[C@@]1(Cc2ccccc2)COC(c2ccc(OCCCO)cc2)=N1 -0.499
O=C1c2ccccc2[C@](Cc2ccccc2I)(C(=O)NC2CC2)[C@H](c2ccc(CO)cc2)N1Cc1ccccc1Cl 0.925
CCOC(=O)C[C@H]1[C@H](OC(=O)Cc2ccc3c(c2)OCO3)[C@@H](NC(=O)c2ccccc2)c2cc(OCCCO)ccc2N1C(=O)c1ccccc1 0.0885
CCOC(=O)C1=CC[C@@H](c2ccc(N(CC)CC)cc2)N(S(=O)(=O)c2ccc(C)cc2)[C@H]1c1ccc([N+](=O)[O-])cc1 0.698
COC(=O)C(CC#Cc1ccc2c(c1)[C@]1(C(=O)N2)[C@H](C(=O)N2CCc3cc(OC)c(OC)cc3C2)[C@H]2C(=O)O[C@H](c3ccccc3)[C@H](c3ccccc3)N2[C@@H]1c1ccc(OCCO)cc1)C(=O)OC 3.55
CC(C)N1C(=O)c2ccccc2[C@](C)(C(=O)O)[C@@H]1c1ccc(CO)cc1 0.332
C=CCC(OC(C)=O)[C@@H]1[C@@H](N(Cc2ccc(-c3ccccc3)cc2)C(=O)c2cccc3ccccc23)c2cc(OCCCO)ccc2N1C(=O)c1ccc2ccccc2n1 (stereo partly drawn) 0.161
[N-]=[N+]=Nc1ccccc1[C@H]1OC(c2ccc(OCCCO)cc2)=N[C@@]1(Cc1ccccc1)C(=O)NCc1ccccc1 0.124
COCCCNC(=O)[C@]1(CCS(=O)(=O)c2ccccc2)N=C(c2ccc(OCCCO)cc2)O[C@@H]1c1ccccc1 -0.0304
NC(=O)NCC#Cc1ccc2c(c1)[C@]1(C(=O)N2)[C@H](c2ccc(OCCO)cc2)N2[C@H](c3ccccc3)[C@H](c3ccccc3)OC(=O)[C@H]2[C@@H]1C(=O)N1CCCCCCC1 2.03
O=C1C[C@@](C(=O)O)(c2ccc([N+](=O)[O-])cc2)[C@@H](c2ccc(CO)cc2)N1CC12CC3CC(CC(C3)C1)C2 0.692
O=C1C[C@@](C(=O)NCc2ccccc2)(c2ccc([N+](=O)[O-])cc2)[C@@H](c2ccc(CO)cc2I)N1C1CCCCC1 -0.301
COc1cccc(C[C@H]2C[C@@H](CO[Si](C(C)C)(C(C)C)C(C)C)N3C(=O)[C@]4(C(C)=O)O[C@]23[C@H]2C(=O)N(C)C(=O)[C@H]24)c1 1.32
COCC(=C=CC[C@@H](O)c1ccccc1OCCO)C[C@@H](O)COCc1ccccc1 0.191
COC(=O)C(CC#Cc1ccc2c(c1)[C@]1(C(=O)N2)[C@H](C(=O)N2CCc3cc(OC)c(OC)cc3C2)[C@H]2C(=O)O[C@H](c3ccccc3)[C@H](c3ccccc3)N2[C@@H]1c1ccc(O)cc1)C(=O)OC 3.04
CN1C(=O)C2C=CC(C(O)COCc3ccccc3)N(Nc3ccccc3)C2C1=O (stereo not drawn) -0.0346
Cc1ccccc1C(O)C1C=CC2C(=O)N(Cc3ccccc3)C(=O)C2N1n1cnnc1 (stereo not drawn) 0.726

test: growth modulation of vineyard yeast isolate – strain RM11-1a, OD600, basal, 24 h, primary screen (AID 1177);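 note: cultures grown under basal conditions with no added stressor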; settings: S. cerevisiae RM11-1a growth, OD600, 24 h; higher = more signal, called active from +8 up or from −8 down

z-score, inactive:
Cc1cc(C)c(C(O)C2C=CC3C(=O)N(c4ccccc4)C(=O)C3N2Nc2ccccc2)c(C)c1 (stereo not drawn) 0.292
O=C1O[C@H](c2ccccc2)[C@H](c2ccccc2)N2[C@H]1[C@@H](C(=O)N1CCN(c3ncccn3)CC1)[C@]1(C(=O)Nc3ccc(C#CCCO)cc31)[C@H]2c1ccc(OCCO)cc1 1.2
O=C1CSC(c2cccc([N+](=O)[O-])c2)N1c1ccccc1 (stereo not drawn) 0.468
COC(=O)C(CC#Cc1ccc2c(c1)[C@]1(C(=O)N2)[C@H](c2ccc(O)cc2)N2[C@H](c3ccccc3)[C@H](c3ccccc3)OC(=O)[C@H]2[C@@H]1C(=O)O)C(=O)OC -0.316
COCCCNC(=O)[C@@]1(Cc2ccccc2I)c2ccccc2C(=O)N(Cc2ccccc2Cl)[C@H]1c1ccc(CO)cc1 -0.0403
COC(=O)[C@]1(Cc2ccccc2CN=[N+]=[N-])N=C(c2ccc(OCCCO)cc2)O[C@@H]1c1ccccc1 3.06
CN(C)CCCCCCNC(=O)[C@@H]1C[C@@H]2C(=O)NCC(=O)N2[C@@H]1c1ccc(O)cc1 -0.832
COC(=O)c1ccc(OC)c(/C=C\CC(CCc2ccccc2)OC(=O)c2ccncc2)c1 (stereo not drawn) -0.0204
CCOC(=O)C[C@H]1[C@H](OC(=O)Cc2ccc3c(c2)OCO3)[C@@H](NC(=O)c2ccccc2)c2cc(OCCCO)ccc2N1C(=O)c1ccc2ccccc2n1 -1.68
CCCNC(=O)[C@@]1(Sc2ccc(C)cc2)CC(=O)N(Cc2ccccc2)[C@@H]1c1ccc(CO)cc1I -0.598
CC1(C)[C@@H]2CC(C(O)C3C=CC4C(=O)N(c5ccccc5)C(=O)C4N3Nc3ccccc3F)=C[C@@H]1C2 (stereo partly drawn) -0.393
COc1ccc(C#Cc2ccc3c(c2)[C@]2(C(=O)N3)[C@H](C(N)=O)[C@H]3C(=O)O[C@H](c4ccccc4)[C@H](c4ccccc4)N3[C@@H]2c2ccc(O)cc2)cc1 1.68
COc1ccc([Si](C)(C)[C@@H]2[C@@H](CCO)O[C@]3(C(=O)N(Cc4ccc(N5C(=O)c6ccccc6Oc6ccccc65)cc4)c4ccccc43)[C@H]2C)cc1 4.38
NC(=O)NCC#Cc1ccc2c(c1)[C@]1(C(=O)N2)[C@H](c2ccc(O)cc2)N2[C@H](c3ccccc3)[C@H](c3ccccc3)OC(=O)[C@H]2[C@@H]1C(=O)NC[C@H](O)c1ccccc1 -0.0444
CO[C@H]1O[C@H](CO)[C@@H](OC(=O)c2ccc(Br)cc2)[C@@H]2OC(=O)[C@H](Cc3cccc(Br)c3)C/C=C/C[C@@H](Cc3cccc(Br)c3)C(=O)O[C@@H]12 0.393
CO[C@H]1O[C@H](CO)[C@@H](OC(=O)Nc2cccc(F)c2)[C@H](OC(=O)Nc2ccc3c(c2)OCO3)[C@H]1OC(=O)Nc1ccc2c(c1)OCO2 1.48
CC(C)C[C@H]1NC(=O)[C@H](C)NC(=O)[C@@]23C(=O)N[C@@H](Cc4ccccc4)C2[C@H](C)[C@@]2(C)O[C@H]2C3/C=C/C/C=C\CNC1=O (stereo partly drawn) -0.837
Cc1ccc(C(C)CC(O)C2C=CC3C(=O)N(Cc4ccccc4)C(=O)C3N2n2cnnc2)o1 (stereo not drawn) -1.4
COCCCNC(=O)[C@@]1(Cc2ccccc2)COC(c2ccc(OCCCO)cc2)=N1 -0.031
O=C1c2ccccc2[C@](Cc2ccccc2I)(C(=O)NC2CC2)[C@H](c2ccc(CO)cc2)N1Cc1ccccc1Cl 1.9
CCOC(=O)C[C@H]1[C@H](OC(=O)Cc2ccc3c(c2)OCO3)[C@@H](NC(=O)c2ccccc2)c2cc(OCCCO)ccc2N1C(=O)c1ccccc1 0.0859
CCOC(=O)C1=CC[C@@H](c2ccc(N(CC)CC)cc2)N(S(=O)(=O)c2ccc(C)cc2)[C@H]1c1ccc([N+](=O)[O-])cc1 -0.101
COC(=O)C(CC#Cc1ccc2c(c1)[C@]1(C(=O)N2)[C@H](C(=O)N2CCc3cc(OC)c(OC)cc3C2)[C@H]2C(=O)O[C@H](c3ccccc3)[C@H](c3ccccc3)N2[C@@H]1c1ccc(OCCO)cc1)C(=O)OC 4.29
CC(C)N1C(=O)c2ccccc2[C@](C)(C(=O)O)[C@@H]1c1ccc(CO)cc1 0.595
C=CCC(OC(C)=O)[C@@H]1[C@@H](N(Cc2ccc(-c3ccccc3)cc2)C(=O)c2cccc3ccccc23)c2cc(OCCCO)ccc2N1C(=O)c1ccc2ccccc2n1 (stereo partly drawn) -0.909
[N-]=[N+]=Nc1ccccc1[C@H]1OC(c2ccc(OCCCO)cc2)=N[C@@]1(Cc1ccccc1)C(=O)NCc1ccccc1 -0.947
COCCCNC(=O)[C@]1(CCS(=O)(=O)c2ccccc2)N=C(c2ccc(OCCCO)cc2)O[C@@H]1c1ccccc1 -0.588
NC(=O)NCC#Cc1ccc2c(c1)[C@]1(C(=O)N2)[C@H](c2ccc(OCCO)cc2)N2[C@H](c3ccccc3)[C@H](c3ccccc3)OC(=O)[C@H]2[C@@H]1C(=O)N1CCCCCCC1 2.58
